“And” between values parts separate entries of the source, which are not always exact repeats. Equal values may be shown once. Results filed as inconclusive are left out. The source made the active and inactive calls. Calls come from the whole dose curve; as a rule, active = well fitted cell-killing curve with a large enough effect; inconclusive = small, poorly fitted or top-dose-only effect; inactive = flat fitted curve, though single readings scatter.
assay: Cellular viability qHTS for adrenocortical cancer (ACC) cell line SW-13 (AID 1963989); details: SW-13 ACC cells viability, CellTiter-Glo, 48 h; activity (max response): hits give low values; note: nearly all actives have a fitted effect of over 65% in size;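 for activity (max response): cells grown in serum-free medium with ITS supplement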
Outline: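 Luminescent ATP read-out (CellTiter-Glo, 20 min at room temperature) measured metabolically competent SW-13 cells after 48 h compound treatment. Final concentrations spanned up to 46 uM; bortezomib served as positive control.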
% is set by controls: 0 for no effect and ±100 for the full control effect; potency is the fitted concentration of half-maximal effect.

Compound | Potency | activity (max response)
C[C@@H](O[C@H]1OCCN(Cc2n[nH]c(=O)[nH]2)[C@@H]1c1ccc(F)cc1)c1cc(C(F)(F)F)cc(C(F)(F)F)c1 | 22.4 µM (active) | 
c1cc(-c2cnn3cc(-c4ccc(N5CCNCC5)cc4)cnc23)c2cccnc2c1 | 22.4 µM (active) | 
CCC[C@H](N[C@H]1CCc2cc(F)cc(F)c2C1)C(=O)Nc1cn(C(C)(C)CNCC(C)(C)C)cn1 | 14.1 µM (active) | 
Cn1ncc(Cl)c1-c1cc(C(=O)N[C@H](CN)Cc2ccc(F)c(F)c2)sc1Cl | 8.91 µM (active) | 
COc1ccccc1C(=O)Nc1cc2c(cc1N1CCCCC1)n(C)c(=O)n2C |  | -17.1% (inactive)
COc1cc(C(=S)N2CCOCC2)cc(OC)c1OC |  | 1.86% (inactive)
CO/N=C(\C(=O)O)c1csc(NC(=O)CCl)n1 |  | 13% (inactive)
CC(C)C[C@@H](N)C(=O)O |  | 8.35% (inactive)
C1=C/COCc2cc(ccc2OCCN2CCCC2)Nc2nccc(n2)-c2cccc(c2)COC/1 | 4.47 µM (active) | 
CCCCOCCOC(=O)c1cccnc1 |  | -1.25% (inactive)
COc1ccc(CCN2CCC(Nc3nc4ccccc4n3Cc3ccc(F)cc3)CC2)cc1 | 20.6 µM (active) | 
CN(C)C/C=C/C(=O)Nc1cc2c(Nc3ccc(F)c(Cl)c3)ncnc2cc1O[C@H]1CCOC1 | 0.891 µM (active) | 
CC1=C(/C=C/C(C)=C/C=C/C(C)=C/C(=O)O)C(C)(C)CCC1 |  | -7.6% (inactive) and 3.95% (inactive)
C=CC(=O)N1CCC[C@@H](n2nc(-c3ccc(Oc4ccccc4)cc3)c3c(N)ncnc32)C1 |  | 5.79% (inactive)
CC[C@@H]1[C@H](F)C(=O)N[C@@H]1COc1nccc2cc(C(N)=O)c(OC)cc12 |  | -21.5% (inactive)
CN(C)C/C=C/C(=O)Nc1cccc(C(=O)Nc2cccc(Nc3ncc(Cl)c(-c4c[nH]c5ccccc45)n3)c2)c1 | 0.316 µM (active) | 
C=CC(=O)Nc1cccc(Nc2nc(Nc3ccc(OCCOC)cc3)ncc2F)c1 | 15.8 µM (active) | 
COc1ccc(Cc2cnc(N)nc2N)cc1OC |  | 8.41% (inactive)

Compound | Potency | activity (max response)
CCCCCCCCCCCCCCCC[N+](C)(C)CC | 5.17 µM (active) | 
OC1(c2ccc(Cl)c(C(F)(F)F)c2)CCN(CCCC(c2ccc(F)cc2)c2ccc(F)cc2)CC1 | 4.11 µM (active) | 
C[C@]12CCCN1CC1=NNC(=O)c3cc(F)cc4[nH]c2c1c34 |  | -23.5% (inactive)
CCNC(=O)NCc1cccc(Cl)c1 |  | -4.81% (inactive)
C=C1[C@H](OC(=O)/C=C(\C)CC)C[C@@H](C(C)C)[C@@H]2[C@H]([C@@H](C)OC(C)=O)C(=O)C[C@@H]12 |  | 6.72% (inactive)
COC(=O)c1cc(Cl)c(NC(C)=O)cc1OC |  | 11.7% (inactive)
COc1cc(OC)c(/C=C/S(=O)(=O)Cc2ccc(OC)c(NCC(=O)O)c2)c(OC)c1 | 0.02 µM (active) | 
O=C(CCc1ccc(O)cc1)c1c(O)cc(O)cc1O[C@@H]1O[C@H](CO)[C@@H](O)[C@H](O)[C@H]1O |  | 0.618% (inactive)
c1ccc2sc(SN3CCOCC3)nc2c1 |  | 3.28% (inactive)
Cc1c(N(C)C)c(=O)n(-c2ccccc2)n1C |  | 10.1% (inactive)
CCCCCN(CCCOC)C(=O)C(CCC(=O)O)NC(=O)c1ccc(Cl)c(Cl)c1 (stereo unspecified) |  | 5.62% (inactive)
CCNCCc1ccc(CN(CC)c2cc(OC)ccc2[C@@H]2CCc3cc(O)ccc3C2)cc1 | 6.31 µM (active) | 
Cc1ccc([N+](=O)[O-])cc1S(=O)(=O)N(C)/N=C/c1cnc2ccc(Br)cn12 | 0.282 µM (active) | 
N=C(N)c1ccc2nc(-c3cc(CC(=O)N[C@@H](CC(=O)O)C(=O)O)cc(-c4cc(S(N)(=O)=O)ccc4O)c3O)[nH]c2c1 |  | 10.3% (inactive)
C#CC[C@H](c1nc2cc(Cl)ccc2c(=O)n1Nc1ccccc1)N(CCCN)C(=O)c1cccc(Cl)c1F | 0.251 µM (active) | 
CC(=O)c1ccc(O)c(C(N)=O)c1 |  | 17.1% (inactive)
CC(C)Cc1ccc([C@@H](C)C(=O)NS(C)(=O)=O)cc1 |  | 5.6% (inactive)
COC1=C(OC)C(=O)C(C/C=C(\C)CC/C=C(\C)CC/C=C(\C)CC/C=C(/C)CC/C=C(\C)CC/C=C(\C)CC/C=C(\C)CC/C=C(\C)CC/C=C(\C)CCC=C(C)C)=C(C)C1=O |  | 3.03% (inactive)
